Among the data in ChEMBL document CHEMBL1157539, “Thousands of chemical starting points for antimalarial lead identification” (Nature, 2010) are Inhibition values, retold here.

One may read the Inhibition as how much of the control response was suppressed.

The test system of this experiment is Plasmodium falciparum. The experiment is described as follows: GSK_TCMDC: Inhibition of Plasmodium falciparum Dd2 in whole red blood cells, using parasite LDH activity as an index of growth. Test compounds present at 2uM. It counts as functional.
Compound `CNC(=O)c1ccccc1Nc1nc(Nc2cccc(CS(C)(=O)=O)c2)ncc1C.O=CO` showed an Inhibition of 95%.

The compound `COc1ccc2ccccc2c1CCCCN1CCN(CC(c2ccc(F)cc2)N2CCN(C3CCCC3)CC2)CC1.O=C(O)C(F)(F)F` (stereo not given) came in with an Inhibition of 51%.

For `O=C(Nc1ccc(Oc2ccccc2)cc1)N(Cc1ccc(-c2ccc(CN3CCNCC3)cc2)cc1)C1CCN(Cc2ccccc2)CC1.O=C(O)C(F)(F)F`, the Inhibition is given as 73%.

`O=C(Nc1cccc(CN2CCCN(Cc3ccc(O)cc3)CC2)c1)c1ccc(Cl)c(Cl)c1.O=C(O)C(F)(F)F` registered an Inhibition of 81%.

`CN1CCC(NCc2cccc(-c3ccc(S(=O)(=O)NCc4ccccc4)c(F)c3)c2)CC1.O=C(O)C(F)(F)F` displayed an Inhibition of 99%.

For `O=C(NCCN1CCC(NC(=O)c2ccc(-c3ccccn3)s2)CC1)c1cccc(C(F)(F)F)c1.O=C(O)C(F)(F)F`, the Inhibition amounted to 24%.

Turning to `O=C(Nc1ccc(N2CCCN(Cc3cccc(F)c3)CC2)cc1)c1cccs1.O=C(O)C(F)(F)F`, the Inhibition came out at 96%.

In turn, `COc1cc2nc(N(C)Cc3cccc(I)c3)nc(N)c2cc1OC` yielded an Inhibition of 88%.

With `COc1cc(NC(=O)c2cc3c(C)nn(-c4cccc(C(F)(F)F)c4)c3s2)cc(OC)c1OC`, the Inhibition was 50%.

As to `COc1ccc(C2=[N+]([O-])c3ccccc3C2=O)cc1`, the Inhibition is given as 61%.

For `CCc1c(CCNCCCCCCNCCc2ccc(OC)cc2)ccc(OC)c1OC.Cl`, the Inhibition is 0%.

For `Cc1ccc(C(C)C)c(Oc2cnc(NC(CO)c3ccccc3)nc2N)c1` (stereo not given), the Inhibition is 0%.

Compound `COc1ccc2ncc(F)c([C@H](O)CN3CCC(NCc4ccc5c(c4)OCCO5)CC3)c2c1.Cl` registered an Inhibition of 99%.

Regarding `Cc1nc2c(s1)c(=O)cc(CCc1cccc(F)c1F)n2CC(=O)N(Cc1ccc(-c2ccc(C(F)(F)F)cc2)cc1)C1CCN(C(C)C)CC1.O=C(O)C(O)C(O)C(=O)O`, the Inhibition is reported as 82%.

As for `COc1ccc2nccc(N3CCC(O)(CCNCc4ccc5c(n4)NC(=O)CS5)CC3)c2n1.Cl`, the Inhibition was determined as 21%.

`CCN(CC)CCN(Cc1ccc(-c2ccc(C(F)(F)F)cc2)cc1)C(=O)Cn1c(CCc2cccc(F)c2F)nc(=O)c2ccc(C)cc21.O=C(O)C(O)C(O)C(=O)O` yielded an Inhibition of 58%.

On to `N#Cc1ccccc1S(=O)(=O)N1CCCC(CNC(=O)[C@H](CC2CCCCC2)NC(=O)c2cc3ccccc3s2)C1` (stereo not given in full), for which the Inhibition came out at 92%.

With `COCCN(CCOC)c1ncc(-c2ccsc2)c(-c2nc(C)c(C)s2)n1`, the Inhibition is listed as 63%.

In turn, `O=C(Nc1ccc(Cl)cc1)Nc1cccc(-c2ccc(-c3nc4ccccc4[nH]3)cc2)c1` had an Inhibition of 6%.

For the compound `O=C(Nc1ccc(Cl)c(Cl)c1)Nc1cc(C(F)(F)F)ccc1Cl`, the Inhibition is recorded as 85%.

In turn, `COc1ccc2ncc(F)c(CCN3CCC(NCc4cc(OC)c5c(c4)OCCO5)CC3)c2n1.Cl` registered an Inhibition of 53%.

Compound `COc1cc(NC(=O)c2sc(-c3ccc(Cl)cc3)cc2NC(=O)CN2CC[C@@H](O)C2)ccc1OCCN1CCCC1` showed an Inhibition of 79%.

`Cc1cc(Cl)ccc1OC(C)C(=O)N1CCc2ccccc21` (stereo not given) showed an Inhibition of 78%.

`Cl.O=C(Nc1ccc(Cl)c(Cl)c1)N1CCc2ccc(OCCCN3CCCCC3)cc2CC1` gave an Inhibition of 0%.

The compound `CCc1cn2c3c(cc(C(=O)N[C@@H](Cc4cccc(F)c4)[C@H](O)CNC4CC4)cc13)N(C)S(=O)(=O)CC2.O=CO` returned an Inhibition of 98%.

In the case of `COc1cc2ncnc(Nc3ccc4nc(Cc5ccccc5)[nH]c4c3)c2cc1OC.Cl`, the Inhibition worked out at 28%.

In turn, `CC(C)c1nc(N2CCN(C(=S)NCc3ccccc3)CC2)c(C#N)c2c1COC(C)(C)C2` showed an Inhibition of 100%.

`CC(=O)N[C@H](C(=O)Nc1ccc(-c2ccc(-c3nc4cc(C(F)(F)F)ccc4[nH]3)cc2)cc1)C(C)C`: the Inhibition came to 76%.

For the compound `CCOc1ccc2c(=NN=Cc3cccc(OC)c3OC)cc(C)[nH]c2c1`, the Inhibition is 85%.

Regarding `CCCC(C)NC(=O)[C@H]1CNCCN1C(=O)CCCc1ccccc1.O=C(O)C(F)(F)F` (stereo not given in full), the Inhibition stood at 98%.

`Cc1cccc2nc(-c3cccc(-c4ccc(NC(=O)Nc5ccc(F)c(F)c5F)cc4)c3)[nH]c12` showed an Inhibition of 100%.

In the case of `CCc1c(C)nc(-n2nc(C)cc2NC(=O)CCc2ccccc2)[nH]c1=O`, the Inhibition is reported as 97%.

`O=C(Cn1c(CCc2cccc(F)c2F)cc(=O)c2cccnc21)N(CCn1ccnc1)Cc1ccc(-c2ccc(C(F)(F)F)cc2)cc1` returned an Inhibition of 62%.

The compound `CC(C)[C@H](NC(=O)c1ccc(O)c(-c2ccc(Cl)c(Cl)c2)c1)C(=O)NCCN1CCOCC1` returned an Inhibition of 44%.

As for `O=C(Nc1ccccc1F)N(CCCn1ccnc1)Cc1csc(-c2ccc(CNCc3ccccc3)cc2)n1.O=C(O)C(F)(F)F`, the Inhibition is 26%.

Regarding `Cc1nc(C)n(CC(=O)Nc2cccc(-c3cccc(-c4nc5cc(C(F)(F)F)ccc5[nH]4)c3)c2)n1`, the Inhibition is 96%.

In turn, `O=C(Nc1cccc(-c2csc(NC(=O)c3ccc4ccccc4c3)n2)c1)c1ccc2ccccc2c1` came in with an Inhibition of 35%.

In the case of `CCc1ccc(C2CCN(CCCCNC(=O)c3ccc(NC(=O)c4ccc(Cl)cc4)cc3)CC2)c(OCC(=O)OC)c1`, the Inhibition was 12%.

The compound `CC(C)c1ccc2oc(-c3ccc(NC(=O)c4ccc([N+](=O)[O-])o4)cc3)nc2c1` had an Inhibition of 95%.

Turning to `CC(=O)Nc1nnc(SCc2c(C)cc(C(C)(C)C)cc2C)s1`, the Inhibition is given as 91%.
